One assay has as its target Albumin (Bos taurus) (UniProt P02769). Kind of assay: bovine serum albumin binders on microarray, profiling panel, artefact control for SMM control protein annotation, biochemical, small-molecule microarray, Alexa647 label, 635/667 nm fluorescence (AID 1118).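 Further: score merges 667 nm emission intensity and signal-to-noise per printed compound spot.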 The note with it: BSA-A647 binding, fluorescence 635 nm, higher = more signal.
The nature of assay [1]: small-molecule microarray binders of probe aXIP, primary screen, biochemical, NeuroSMM set, 635/667 nm fluorescence (AID 1119).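 Further: probe is the protein aXip251-270 applied at 1 µg/mL to compound-printed slides; binding of probe to printed compounds measured as 667 nm fluorescence plus signal to noise.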 The conditions noted are these: higher = more signal, called active from +8 up or from −8 down.
Assay [2] can be described thus: small-molecule binders of probe aNOTCH3, primary screen, biochemical, small-molecule microarray, 635/667 nm fluorescence (AID 1120).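 Further: probe is a biotin-tagged antibody raised against NOTCH3 rather than NOTCH3 protein; score merges spot fluorescence near 667 nm with spot signal to noise.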 The note with it: higher = more signal.
A short description of assay [3]: small-molecule binders of probe aNOTCH2, primary screen, biochemical, small-molecule microarray, 635/667 nm fluorescence (AID 1121).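 Further: score merges feature fluorescence read at 667 nm with its signal to noise.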 The note with it: higher = more signal.
For assay [4], the target named is Carbonic anhydrase 2 (Homo sapiens) (UniProt P00918). Description: CAII small-molecule binders, profiling panel, biochemical, small-molecule microarray, Alexa647-labelled CAII (AID 1122). The conditions noted are these: CAII-A647 binding fluorescence, higher = more signal.
Assay [5] is described as follows: COS7 lysate on small-molecule microarray, probe aHis, 635 nm (AID 1123).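 Further: z-score combines 667nm fluorescence intensity with signal-to-noise per printed compound spot.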 The conditions noted are these: COS7 cell lysate, fluorescence, higher = more signal.
A short description of assay [6]: compound binding in COS7 lysate, probe aLAP1, primary screen, cell lysate, small-molecule microarray (AID 1124).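 Further: lysate comes from COS7 cells expressing LAP1 and is applied at 0.3 µg/mL; score merges spot fluorescence near 667 nm with signal-to-noise over triplicate slides.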 The conditions noted are these: probe aLAP1, fluorescence, higher = more signal.
A further assay relates to Sam68 (KHDRBS1). Description: Sam68 small-molecule binders, primary screen, biochemical, small-molecule microarray, 635 nm fluorescence (AID 1125).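 Further: score merges 667 nm channel intensity with signal to noise over triplicate slides.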 The conditions noted are these: small-molecule microarray binding, higher = more signal.
Assay [7] concerns Chordin-like protein 2 (CHRDL2). Kind of assay: CHRDL2 small-molecule binders, primary screen, biochemical, small-molecule microarray, 635 nm fluorescence (AID 1126).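 Further: printed compound slides probed with Chrdl2 protein at 4 µg/mL for 1 h at 4 C; score merges 667 nm emission intensity with signal to noise over three replicate slides.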 The conditions noted are these: small-molecule microarray binding, fluorescence 635 nm; higher = more signal.
In assay [8] the target is Concanavalin-A (Canavalia ensiformis) (UniProt P02866). Description: ConA small-molecule binders, primary screen, artefact control for SMM control protein annotation, biochemical, small-molecule microarray, Alexa647 label, 635 nm (AID 1127).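 Further: z combines 667 nm emission intensity with signal-to-noise across three replicate slides.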 The conditions noted are these: ConA-A647 binding fluorescence, higher = more signal.
A short description of assay [9]: anti-His antibody binders, primary screen, artefact control for SMM control protein annotation, biochemical, small-molecule microarray, 635 nm fluorescence (AID 1128).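 Further: score merges feature fluorescence with signal-to-noise for each printed compound spot.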 The note with it: anti-His Alexa647 antibody binding, higher = more signal.
Assay [10] deals with Human papillomavirus type 1a E7 protein (residues 1-88). Kind of assay: HPV1a E7 small-molecule binders, primary screen, biochemical, small-molecule microarray, residues 1-88, 635 nm (AID 1129). The note with it: small-molecule microarray binding, fluorescence 635 nm; higher = more signal.
The target in assay [11] is Focal adhesion kinase 1 (Homo sapiens) (UniProt Q05397). Description: small-molecule microarray binders of FAK, primary screen, biochemical, 635/667 nm fluorescence, BSA, DTT (AID 1130).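 Further: composite of spot emission at 667 nm and signal to noise over triplicate slides.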 The conditions noted are these: PTK2 binding, 635 nm fluorescence, higher = more signal.
Assay [12] relates to Fibrinogen (Alexa647-labelled). Description: fibrinogen binders on compound microarrays, profiling panel, artefact control for SMM control-protein annotation, biochemical, small-molecule microarray, 635/667 nm fluorescence (AID 1131).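 Further: z-score merges 667 nm fluorescence with per-spot signal-to-noise over triplicate slides.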 The note with it: fibrinogen-A647 binding fluorescence, higher = more signal.
For assay [13], the target named is Follistatin (Homo sapiens) (UniProt P19883). Description: follistatin binders on small-molecule microarrays, primary screen, biochemical, small-molecule microarray, 635/667 nm fluorescence (AID 1132). The note with it: FST binding, 635 nm fluorescence, higher = more signal.
Assay [14] addresses Fibroblast growth factor 2 (Homo sapiens) (UniProt P09038). Kind of assay: FGF2 binders on small-molecule microarrays, primary screen, biochemical, small-molecule microarray, 635/667 nm fluorescence (AID 1133). The conditions noted are these: small-molecule microarray binding, FGF2, fluorescence 635/667; higher = more signal.
A short description of assay [15]: mitochondrial membrane potential change in A549 cells, profiling panel, cell-based, JC-1 fluorescence, basal, 24 h, 100 nL (AID 1138).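 Further: A549 lung adenocarcinoma cells under basal conditions with no added stimulus; test concentration not given here.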 The note with it: higher = more signal.
In the next assay the test system is Lefty1. Description: Lefty1 binders on small-molecule microarrays, primary screen, biochemical, small-molecule microarray, 635/667 nm fluorescence (AID 1139). The note with it: small-molecule microarray binding, fluorescence 635/667; higher = more signal.
Assay [16] has as its system wheat germ agglutinin (Triticum aestivum), Alexa647-labelled. Description: wheat germ agglutinin binders on compound microarrays, profiling panel, artefact control for SMM control-protein annotation, biochemical, small-molecule microarray, 635/667 nm fluorescence (AID 1140).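 Further: score merges 667 nm feature emission with signal to noise over triplicate slides.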 The conditions noted are these: WGA-A647 binding, 635 nm fluorescence, higher = more signal.
Assay [17] addresses Luciferin 4-monooxygenase (Photinus pyralis) (UniProt P08659). Description: firefly luciferase enzyme inhibitors, primary screen, biochemical, luminescence, purified enzyme, 2006 set (AID 1141).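 Further: cell-free assay with purified firefly luciferase at 100 ng per well in PBS; test concentration not given here.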 The note with it: SteadyGlo luminescence, 30 min, higher = more signal, called active from +8 up or from −8 down.

The structures appear in SMILES notation. Active and inactive are the calls of the source.

The results in this text go back to PubChem BioAssay.

Sequence of Luciferin 4-monooxygenase (Photinus pyralis) (P08659 whole entry, looked up): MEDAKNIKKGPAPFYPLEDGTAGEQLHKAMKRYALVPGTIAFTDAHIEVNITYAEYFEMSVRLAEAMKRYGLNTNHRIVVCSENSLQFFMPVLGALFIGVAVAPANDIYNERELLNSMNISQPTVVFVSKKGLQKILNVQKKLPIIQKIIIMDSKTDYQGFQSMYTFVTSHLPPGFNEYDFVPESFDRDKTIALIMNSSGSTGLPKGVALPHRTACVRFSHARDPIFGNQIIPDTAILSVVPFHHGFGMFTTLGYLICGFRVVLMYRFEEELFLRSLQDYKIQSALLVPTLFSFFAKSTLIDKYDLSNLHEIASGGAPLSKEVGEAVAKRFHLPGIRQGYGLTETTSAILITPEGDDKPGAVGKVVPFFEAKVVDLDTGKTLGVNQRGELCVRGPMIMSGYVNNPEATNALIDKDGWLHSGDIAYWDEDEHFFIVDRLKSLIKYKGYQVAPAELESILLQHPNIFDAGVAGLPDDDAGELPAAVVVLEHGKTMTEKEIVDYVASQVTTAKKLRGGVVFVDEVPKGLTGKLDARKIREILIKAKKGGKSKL
Sequence of Follistatin (Homo sapiens) (P19883 whole entry, looked up): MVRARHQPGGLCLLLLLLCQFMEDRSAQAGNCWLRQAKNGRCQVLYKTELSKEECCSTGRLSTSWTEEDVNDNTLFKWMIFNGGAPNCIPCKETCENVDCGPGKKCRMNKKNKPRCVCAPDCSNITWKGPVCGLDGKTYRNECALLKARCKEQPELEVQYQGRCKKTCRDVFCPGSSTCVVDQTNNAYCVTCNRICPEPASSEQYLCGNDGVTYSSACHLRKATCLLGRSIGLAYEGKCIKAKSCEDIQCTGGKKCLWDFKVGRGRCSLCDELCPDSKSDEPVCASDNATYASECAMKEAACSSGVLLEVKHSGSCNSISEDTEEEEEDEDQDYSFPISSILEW
Sequence of Focal adhesion kinase 1 (Homo sapiens) (Q05397 whole entry, looked up): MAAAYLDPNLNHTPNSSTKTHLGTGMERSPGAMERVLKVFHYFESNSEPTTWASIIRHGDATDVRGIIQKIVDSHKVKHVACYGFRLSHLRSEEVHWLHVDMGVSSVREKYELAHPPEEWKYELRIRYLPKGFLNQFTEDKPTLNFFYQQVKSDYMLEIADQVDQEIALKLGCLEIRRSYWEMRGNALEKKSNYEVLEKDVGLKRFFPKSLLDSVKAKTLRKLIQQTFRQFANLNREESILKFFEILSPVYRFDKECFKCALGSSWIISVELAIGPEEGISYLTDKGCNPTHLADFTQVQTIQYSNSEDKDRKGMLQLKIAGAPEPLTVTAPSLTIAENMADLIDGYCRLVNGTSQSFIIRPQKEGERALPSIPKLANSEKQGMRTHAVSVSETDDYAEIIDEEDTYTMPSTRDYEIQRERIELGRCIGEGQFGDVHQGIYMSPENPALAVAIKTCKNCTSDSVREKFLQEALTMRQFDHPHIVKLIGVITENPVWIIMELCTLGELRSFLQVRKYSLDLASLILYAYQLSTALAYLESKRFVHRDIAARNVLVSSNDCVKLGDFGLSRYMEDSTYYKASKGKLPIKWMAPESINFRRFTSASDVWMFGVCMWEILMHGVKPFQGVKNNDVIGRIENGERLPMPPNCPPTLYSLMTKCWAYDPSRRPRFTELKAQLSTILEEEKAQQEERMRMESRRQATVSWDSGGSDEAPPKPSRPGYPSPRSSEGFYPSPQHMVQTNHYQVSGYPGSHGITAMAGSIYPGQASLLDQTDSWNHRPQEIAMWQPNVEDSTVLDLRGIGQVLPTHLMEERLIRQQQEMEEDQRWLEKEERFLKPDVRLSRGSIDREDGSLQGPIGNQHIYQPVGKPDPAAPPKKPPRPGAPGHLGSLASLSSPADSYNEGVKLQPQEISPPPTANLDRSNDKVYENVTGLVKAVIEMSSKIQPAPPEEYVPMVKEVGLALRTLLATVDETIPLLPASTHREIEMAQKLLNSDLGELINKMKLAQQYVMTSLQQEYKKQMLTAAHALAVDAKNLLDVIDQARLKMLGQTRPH
Sequence of Fibroblast growth factor 2 (Homo sapiens) (P09038 whole entry, looked up): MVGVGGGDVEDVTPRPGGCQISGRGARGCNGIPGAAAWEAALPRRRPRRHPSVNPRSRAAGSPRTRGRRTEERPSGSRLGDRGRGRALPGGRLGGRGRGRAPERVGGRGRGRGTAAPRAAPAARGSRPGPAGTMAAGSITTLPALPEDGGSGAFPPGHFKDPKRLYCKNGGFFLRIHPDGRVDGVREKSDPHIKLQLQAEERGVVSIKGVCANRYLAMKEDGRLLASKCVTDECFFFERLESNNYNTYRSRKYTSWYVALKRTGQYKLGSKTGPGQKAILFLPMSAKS
Sequence of Albumin (Bos taurus) (P02769 whole entry, looked up): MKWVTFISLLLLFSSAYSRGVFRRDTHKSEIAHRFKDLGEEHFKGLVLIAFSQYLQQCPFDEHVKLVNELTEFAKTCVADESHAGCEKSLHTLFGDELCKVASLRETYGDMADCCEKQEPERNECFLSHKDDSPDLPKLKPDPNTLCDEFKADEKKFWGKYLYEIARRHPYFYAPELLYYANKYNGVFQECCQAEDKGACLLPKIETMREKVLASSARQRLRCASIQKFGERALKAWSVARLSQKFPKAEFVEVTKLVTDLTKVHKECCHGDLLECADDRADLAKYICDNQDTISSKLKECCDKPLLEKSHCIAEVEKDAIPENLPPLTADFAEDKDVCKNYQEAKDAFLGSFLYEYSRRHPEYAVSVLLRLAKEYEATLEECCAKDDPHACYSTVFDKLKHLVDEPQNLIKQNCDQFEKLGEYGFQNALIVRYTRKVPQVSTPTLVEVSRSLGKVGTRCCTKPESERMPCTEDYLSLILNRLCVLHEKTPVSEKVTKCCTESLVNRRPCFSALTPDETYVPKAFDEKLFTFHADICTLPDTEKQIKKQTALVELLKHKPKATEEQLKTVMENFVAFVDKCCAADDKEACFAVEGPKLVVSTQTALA
Sequence of Concanavalin-A (Canavalia ensiformis) (P02866 whole entry, looked up): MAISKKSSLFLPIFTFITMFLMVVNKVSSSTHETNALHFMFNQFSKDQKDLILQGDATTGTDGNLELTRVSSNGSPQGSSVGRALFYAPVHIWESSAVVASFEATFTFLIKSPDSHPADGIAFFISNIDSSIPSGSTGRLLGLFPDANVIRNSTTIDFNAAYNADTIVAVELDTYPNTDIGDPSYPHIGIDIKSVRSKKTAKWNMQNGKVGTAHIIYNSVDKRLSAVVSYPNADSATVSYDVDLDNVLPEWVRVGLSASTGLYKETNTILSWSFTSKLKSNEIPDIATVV

For the compound `COc1ccccc1CN1C(=O)c2ccccc2[C@](Cc2ccccc2I)(C(=O)O)[C@@H]1c1ccc(CO)cc1`, the composite z-score is 0.76 in the assay with Albumin (Bos taurus); 0.0961 in [2]; -0.0238 in [3]; 0.328 in assay [4]; 2 in assay [5]; 0.704 in assay [6]. Moreover, the composite z-score in the assay on Sam68 (KHDRBS1) amounted to 1.27; in [7], 0.227; in [8], 1.18; in assay [9], 1.76; in assay [10] it was 1.21; in [11], 0.758. Also, the composite z-score amounted to 0.809 in assay [12]; 1.26 in assay [13]; 1.33 in assay [14]; 0.74 in the assay with Lefty1; 0.762 in assay [16]. The composite Z-score in assay [1] was 0.114 (inactive). Besides, the z-score in [15] was 0.227; in assay [17] it was -1.01 (inactive).

Consider `C=CCC(OC(C)=O)[C@@H]1[C@@H](N(Cc2cccc3ccccc23)C(=O)Cc2ccc(F)cc2)c2cc(OCCCO)ccc2N1C(=O)c1ccc2ccccc2c1` (stereo not given in full), for which the composite z-score with Albumin (Bos taurus) is -0.0241; in assay [2] it was -0.0111; in assay [3], -0.104; in assay [4] it was -0.0968; in assay [5] it was 0.0036; in assay [6], -0.353. The composite z-score in the assay on Sam68 (KHDRBS1) is -0.0562; in assay [7], 0.235; in assay [8] it was -0.15; in [9], 0.301; in assay [10], -0.247; in assay [11] it was 0.114. In addition, the composite z-score in assay [12] was 0.131; in [13], 0.7; in assay [14] it was -0.328; in the assay on Lefty1, 0.117; in assay [16], 0.0096. Moreover, in [1], the composite Z-score is -0.748 (inactive). Also, the z-score in assay [15] is 1.03; in assay [17], 0.739 (inactive).

Consider `CO[C@H]1O[C@H](CO)[C@@H](OC(=O)Nc2ccc(Br)cc2)[C@@H]2OC(=O)[C@@H](Cc3ccccc3)C/C=C/C[C@H](Cc3ccccc3)C(=O)O[C@@H]12`, for which the composite z-score was 0.771 in the assay with Albumin (Bos taurus); 0.11 in [2]; -0.0601 in assay [3]; 0.635 in assay [4]; 1.65 in assay [5]; 0.0964 in assay [6]. In addition, the composite z-score was 0.968 with Sam68 (KHDRBS1); -0.173 in assay [7]; 0.516 in assay [8]; 2.43 in [9]; 1.16 in [10]; 0.619 in assay [11]. In addition, the composite z-score in assay [12] was 0.442; in assay [13], 0.313; in assay [14], 0.397; in the assay on Lefty1 it was -0.0196; in assay [16], 0.424. In [1], the composite Z-score is -1.09 (inactive). Moreover, the values for the z-score in assay [15] and in assay [17] were 2.5 and -1.38 (inactive), respectively.

With `C=CCC(OC(C)=O)[C@@H]1[C@@H](N(Cc2ccc(-c3ccccc3)cc2)C(=O)c2ccc(-c3ccccc3)cc2)c2cc(OCCCO)ccc2N1C(=O)c1ccc2ccccc2c1` (stereo not given in full), the composite z-score in the assay with Albumin (Bos taurus) was -0.186; in assay [2], -0.0208; in [3], -0.115; in [4], 0.212; in assay [5], 0.937; in [6], -0.129. Further, the composite z-score with Sam68 (KHDRBS1) is 0.352; in assay [7], 0.0949; in [8], -0.38; in assay [9] it was -0.162; in [10] it was 0.0751; in assay [11] it was -0.138. Besides, the composite z-score in [12] was -0.239; in assay [13], 0.707; in assay [14], -0.193; in the assay with Lefty1, 0.476; in assay [16], -0.094. In addition, the composite Z-score in assay [1] is -0.473 (inactive). In addition, the z-score in assay [15] was 0.657; in assay [17], -0.424 (inactive).

For `COc1ccc([Si](C)(C)[C@@H]2[C@@H](CC(=O)N3Cc4ccccc4C[C@H]3CO)O[C@]3(C(=O)N(Cc4ccc(N5C(=O)c6cccc7cccc5c67)cc4)c4ccccc43)[C@H]2C)cc1`, the composite z-score with Albumin (Bos taurus) was -0.604; in assay [2], 0.171; in assay [3], -0.0728; in assay [4], 0.351; in assay [5], 1.25; in assay [6] it was -0.0469. The composite z-score in the assay with Sam68 (KHDRBS1) came to 1.31; in [7] it was 1.18; in assay [8], 0.988; in [9], 0.0827; in assay [10], 1.18; in assay [11] it was 0.949. The composite z-score in [12] was 0.706; in assay [13] it was 1.33; in [14], 1.59; in the assay on Lefty1, 1.11; in [16], 0.323. In assay [1], the composite Z-score is 0.535 (inactive). Also, the z-score in assay [15] is 1.2; in [17] it was -1.05 (inactive).
